Assay results reported in PubChem BioAssay (Tox21).
Inconclusive results are not listed. Where a call stands in place of a potency, no number is given. Unmarked numbers belong to inactive results. Calls of active or inactive are those of the source. Calls follow the shape of the dose curve; as a rule, active = well fitted cell-killing curve with a large enough effect in the repeat runs; inconclusive = weak or mixed curves, or effect the other way; inactive = flat fitted curve, though single readings scatter.
Potency is read from the fitted curve at half-maximal effect.

Assay: qHTS RealTime-Glo MT Cell Viability Assay in HEK293 cells - 16 hour (AID 1224872); also: nearly all actives have a fitted effect of over 50% in size; as to activity change, negative = cytotoxicity: top concentration of the series differs between compounds
Conditions: RealTime-Glo luminescence; series mostly up to 76.8 µM
How it was run: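 HEK293 cells were seeded at 600 cells/well together with NanoLuc luciferase and cell-permeant prosubstrate, preincubated 5 h at 37 C/5% CO2, then given compound in DMSO by pintool. Luminescence from viable-cell prosubstrate reduction was read repeatedly over 40 h.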
For `Cc1cccc(C)c1NC(=O)CN1CCCCCC1`, the Potency was “inactive”.
For `OCCN(CCO)CCN(CCO)CCO`, the Potency was “inactive”.
For `CCOC(=O)NCCC[Si](OCC)(OCC)OCC`, the Potency was “inactive”.
In the case of `O=C(CCCl)NCc1ccccc1`, the Potency is reported as “inactive”.
With `O=c1[nH]cnc2c1ncn2[C@@H]1O[C@H](CO)[C@@H](O)[C@H]1O` the Potency was “inactive”.
With `C=CC1CO1` (configuration not stated) the Potency was “inactive”.
With `C[C@]12C(=O)OC(=O)[C@H]1[C@H]1C=C[C@@H]2C1` the Potency was “inactive”.
With `NNS(=O)(=O)c1ccc(Oc2ccc(S(=O)(=O)NN)cc2)cc1` the Potency was “inactive”.
In the case of `CN1CCN(C2=Nc3cc(F)ccc3Cc3ccccc32)CC1`, the Potency is reported as “inactive”.
In the case of `Cc1cn([C@@H]2O[C@H](CO)[C@@H](O)[C@@H]2F)c(=O)[nH]c1=O`, the Potency is reported as “inactive”.
With `CCCc1c2oc(C(=O)O)cc(=O)c2cc2c(=O)cc(C(=O)O)n(CC)c12` the Potency was “inactive”.
In the case of `Cc1ncc(CO)c(CN)c1O`, the Potency is reported as “inactive”.
With `NC1=NCC2c3ccccc3Cc3ccccc3N12` (configuration not stated) the Potency was “inactive”.
With `FC(F)(F)C(Cl)(Cl)Cl` the Potency was “inactive”.
For `CCCOCCC`, the Potency was “inactive”.
In the case of `Cc1cc2c(s1)Nc1ccccc1N=C2N1CCN(C)CC1`, the Potency is reported as “inactive”.
In the case of `CCC(=O)Nc1ccc(O)cc1`, the Potency is reported as “inactive”.
With `CCC/C=C/CO` the Potency was “inactive”.
In the case of `C[C@@H]1CN(c2c(F)c(F)c3c(=O)c(C(=O)O)cn(C4CC4)c3c2F)C[C@H](C)N1`, the activity change, negative = cytotoxicity is reported as 0.662% [at 15.8 µM].
With `CCOC(=O)c1cc(=O)c2c(OCC(COc3cccc4oc(C(=O)OCC)cc(=O)c34)OC(=O)[C@@H](N)CCCCN)cccc2o1` the Potency was “inactive”.
With `CCc1cc2cc(OC)c(OC)cc2c(Cc2ccccc2)n1` the Potency was 16.9 µM (active).
In the case of `O=C(O)[C@@H]1CSCN1`, the Potency is reported as “inactive”.
`COC(=O)c1ccc2cc(C(=O)OC)ccc2c1` showed an activity change, negative = cytotoxicity of -1.54% [at 15.8 µM].
For `CCOC(=O)C(Br)c1ccccc1` (configuration not stated), the Potency was “inactive”.
In the case of `Cc1ccc([N+](=O)[O-])c(N)c1`, the Potency is reported as “inactive”.
In the case of `C1CCOC1`, the Potency is reported as “inactive”.
With `CCCCCCCCCCCCCCCCOP(=O)([O-])OCC[N+](C)(C)C` the Potency was “inactive”.
For `CCCCCCCCOC(=O)CCCCCCCCC(=O)OCCCCCCCC`, the Potency was “inactive”.
In the case of `CCCCCCn1c(=O)c2c(ncn2C)n(C)c1=O`, the Potency is reported as “inactive”.
For `CN(C)Cc1ccccc1`, the Potency was “inactive”.
With `Cc1c(N)cccc1N` the Potency was “inactive”.
With `N#Cc1ccc(C(c2ccc(C#N)cc2)n2cncn2)cc1` the Potency was “inactive”.
For `O=CCCc1ccccc1`, the Potency was “inactive”.
With `CCN(CC)CC1CCCCN1CC(=O)N1c2ccccc2C(=O)Nc2cccnc21` (configuration not stated) the Potency was “inactive”.
For `Cc1ccsc1C(=CCCN1CCC[C@@H](C(=O)O)C1)c1sccc1C`, the Potency was “inactive”.
For `FC(F)(F)c1ccccc1`, the Potency was “inactive”.
With `O=S(=O)(O)C(F)(F)F` the Potency was “inactive”.
